# Experiments:
# Test in all cases: DAPPL (digital affinity profiling via proximity ligation, sequencing); 10 mM Tris-HCl pH 7.5, 50 mM NaCl, 1 mM DTT, 4% glycerol, room temperature, 30 min; GST-TFs on glutathione beads, 16-mer random dsDNA library, 0.1% formaldehyde crosslink after washing; high values mean tight binding
# Settings in all cases: protein: recombinant; tags: N-terminal GST; dsDNA, one strand shown
# [1] = molecular target: T1, FLI1 (Homo sapiens, UniProt Q01543 1-452)
# T1 sequence: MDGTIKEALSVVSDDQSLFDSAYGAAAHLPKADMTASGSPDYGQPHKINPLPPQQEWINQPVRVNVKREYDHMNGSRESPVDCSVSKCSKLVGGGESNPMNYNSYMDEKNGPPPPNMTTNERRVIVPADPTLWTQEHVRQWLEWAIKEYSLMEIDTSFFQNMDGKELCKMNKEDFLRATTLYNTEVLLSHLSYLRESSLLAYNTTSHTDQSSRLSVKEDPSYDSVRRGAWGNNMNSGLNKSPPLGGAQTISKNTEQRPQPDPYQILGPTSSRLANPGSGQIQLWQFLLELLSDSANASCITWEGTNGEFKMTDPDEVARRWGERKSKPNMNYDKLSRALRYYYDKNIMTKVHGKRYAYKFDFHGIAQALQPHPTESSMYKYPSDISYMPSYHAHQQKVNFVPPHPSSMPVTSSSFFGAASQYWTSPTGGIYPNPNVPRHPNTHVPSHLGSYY
# Procedure, shortened: (§1)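 Binding signal is given per hexamer as its read frequency for a factor divided by its frequency in the tag-only sample. GST-fused human transcription factors were expressed in yeast, captured on glutathione beads, barcoded with DNA and pooled with that sample, then incubated with 200 nmole of a 16-mer random double-stranded DNA library in Tris/NaCl/DTT/glycerol buffer for 30 min at room temperature. The pools were then washed, crosslinked, proximity-ligated, amplified by PCR and sequenced on an Illumina NextSeq500.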
# [2] = molecular target: T2, ELK1 (Homo sapiens, UniProt P19419 1-428)
# T2 sequence: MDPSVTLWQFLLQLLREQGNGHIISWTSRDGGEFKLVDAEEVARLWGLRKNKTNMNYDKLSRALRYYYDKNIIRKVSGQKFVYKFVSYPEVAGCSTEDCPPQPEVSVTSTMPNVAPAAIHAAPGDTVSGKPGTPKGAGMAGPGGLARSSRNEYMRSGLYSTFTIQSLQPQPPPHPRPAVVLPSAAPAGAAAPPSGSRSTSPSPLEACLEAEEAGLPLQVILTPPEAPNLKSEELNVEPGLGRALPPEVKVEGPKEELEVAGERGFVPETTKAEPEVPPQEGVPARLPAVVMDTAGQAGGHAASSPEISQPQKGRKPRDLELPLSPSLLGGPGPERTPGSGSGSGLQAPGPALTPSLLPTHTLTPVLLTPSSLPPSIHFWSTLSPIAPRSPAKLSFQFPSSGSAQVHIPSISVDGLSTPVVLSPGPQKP
# Procedure, shortened: as §1
# [3] = molecular target: T3, GABPA (Homo sapiens, UniProt Q06546 1-454)
# T3 sequence: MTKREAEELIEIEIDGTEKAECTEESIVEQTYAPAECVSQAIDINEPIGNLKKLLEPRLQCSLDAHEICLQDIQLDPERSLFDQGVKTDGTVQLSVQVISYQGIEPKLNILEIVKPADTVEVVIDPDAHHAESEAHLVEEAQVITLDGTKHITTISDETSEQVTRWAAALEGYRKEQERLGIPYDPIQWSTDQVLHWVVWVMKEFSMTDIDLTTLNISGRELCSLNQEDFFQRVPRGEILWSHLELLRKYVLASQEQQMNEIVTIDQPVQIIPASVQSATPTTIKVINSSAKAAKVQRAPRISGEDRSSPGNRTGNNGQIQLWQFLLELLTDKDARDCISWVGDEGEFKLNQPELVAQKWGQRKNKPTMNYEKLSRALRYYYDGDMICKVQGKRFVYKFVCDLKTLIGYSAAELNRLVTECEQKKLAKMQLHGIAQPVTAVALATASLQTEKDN
# Procedure, shortened: as §1
# [4] = molecular target: T4, ERG (Homo sapiens, UniProt P11308 1-479)
# T4 sequence: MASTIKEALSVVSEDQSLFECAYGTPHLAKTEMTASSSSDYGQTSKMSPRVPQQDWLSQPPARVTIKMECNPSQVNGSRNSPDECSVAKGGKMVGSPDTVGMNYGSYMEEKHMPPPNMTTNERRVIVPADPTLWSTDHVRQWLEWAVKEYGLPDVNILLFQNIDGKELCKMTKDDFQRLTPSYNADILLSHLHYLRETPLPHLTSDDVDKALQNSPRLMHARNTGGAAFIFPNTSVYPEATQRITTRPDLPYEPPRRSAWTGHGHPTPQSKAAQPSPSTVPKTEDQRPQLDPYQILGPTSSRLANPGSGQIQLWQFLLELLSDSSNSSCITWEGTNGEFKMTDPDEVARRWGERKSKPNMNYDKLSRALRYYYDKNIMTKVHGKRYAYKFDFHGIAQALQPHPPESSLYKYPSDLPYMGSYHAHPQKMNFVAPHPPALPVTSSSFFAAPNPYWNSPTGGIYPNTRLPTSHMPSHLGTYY
# Procedure, shortened: as §1
# [5] = molecular target: ELF1 (Homo sapiens, UniProt P32519 1-619)
# Procedure, shortened: as §1
# [6] = molecular target: T5, EHF (Homo sapiens, UniProt Q9NZC4 1-300)
# T5 sequence: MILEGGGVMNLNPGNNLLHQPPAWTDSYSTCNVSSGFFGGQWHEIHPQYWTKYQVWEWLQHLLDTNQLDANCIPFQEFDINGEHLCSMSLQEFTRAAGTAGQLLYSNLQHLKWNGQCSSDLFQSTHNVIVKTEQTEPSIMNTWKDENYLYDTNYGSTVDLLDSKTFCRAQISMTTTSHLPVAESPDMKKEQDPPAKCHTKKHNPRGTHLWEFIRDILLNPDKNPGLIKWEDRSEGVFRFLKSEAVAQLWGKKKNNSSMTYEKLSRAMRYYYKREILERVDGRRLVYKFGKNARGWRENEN
# Procedure, shortened: as §1
# [7] = molecular target: SPI1 (Homo sapiens, UniProt P17947 1-270)
# Procedure, shortened: as §1
# [8] = molecular target: SPIB (Homo sapiens, UniProt Q01892 1-262)
# Procedure, shortened: as §1
# [9] = molecular target: T6, ELK3 (Homo sapiens, UniProt P41970 1-407)
# T6 sequence: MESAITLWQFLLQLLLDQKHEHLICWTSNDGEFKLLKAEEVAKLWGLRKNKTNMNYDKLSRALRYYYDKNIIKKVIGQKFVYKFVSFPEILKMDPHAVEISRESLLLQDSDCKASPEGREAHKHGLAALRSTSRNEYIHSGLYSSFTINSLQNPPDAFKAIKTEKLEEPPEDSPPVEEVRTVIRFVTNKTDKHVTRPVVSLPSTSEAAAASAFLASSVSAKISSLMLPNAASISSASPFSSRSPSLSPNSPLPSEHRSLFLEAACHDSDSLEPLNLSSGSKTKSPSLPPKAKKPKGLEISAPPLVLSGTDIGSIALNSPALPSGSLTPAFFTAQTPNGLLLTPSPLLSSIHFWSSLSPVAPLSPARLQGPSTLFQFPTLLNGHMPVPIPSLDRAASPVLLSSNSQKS
# Procedure, shortened: as §1
# [10] = molecular target: T7, FEV (Homo sapiens, UniProt Q99581 1-238)
# T7 sequence: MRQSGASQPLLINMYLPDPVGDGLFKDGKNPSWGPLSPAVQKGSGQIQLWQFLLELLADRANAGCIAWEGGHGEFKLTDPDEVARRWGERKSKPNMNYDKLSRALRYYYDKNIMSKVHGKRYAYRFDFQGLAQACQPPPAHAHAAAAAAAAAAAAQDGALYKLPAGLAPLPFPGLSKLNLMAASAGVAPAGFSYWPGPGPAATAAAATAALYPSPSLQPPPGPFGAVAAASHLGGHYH
# Procedure, shortened: as §1
# [11] = molecular target: ETV5 (Homo sapiens, UniProt P41161 1-510)
# Procedure, shortened: as §1
# [12] = molecular target: T8, SPIC (Homo sapiens, UniProt Q8N5J4 1-248)
# T8 sequence: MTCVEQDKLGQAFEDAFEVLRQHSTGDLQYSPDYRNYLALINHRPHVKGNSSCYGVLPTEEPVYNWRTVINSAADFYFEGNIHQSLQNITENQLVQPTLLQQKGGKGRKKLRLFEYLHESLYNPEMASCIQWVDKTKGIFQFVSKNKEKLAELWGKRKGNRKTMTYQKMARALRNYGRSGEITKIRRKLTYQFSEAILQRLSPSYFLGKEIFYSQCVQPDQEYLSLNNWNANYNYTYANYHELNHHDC
# Procedure, shortened: as §1
# [13] = molecular target: ELF4 (Homo sapiens, UniProt Q99607 1-663)
# Procedure, shortened: as §1
# [14] = molecular target: ETV1 (Homo sapiens, UniProt P50549 1-477)
# Procedure, shortened: as §1
# [15] = molecular target: T9, ERF (Homo sapiens, UniProt P50548 1-548)
# T9 sequence: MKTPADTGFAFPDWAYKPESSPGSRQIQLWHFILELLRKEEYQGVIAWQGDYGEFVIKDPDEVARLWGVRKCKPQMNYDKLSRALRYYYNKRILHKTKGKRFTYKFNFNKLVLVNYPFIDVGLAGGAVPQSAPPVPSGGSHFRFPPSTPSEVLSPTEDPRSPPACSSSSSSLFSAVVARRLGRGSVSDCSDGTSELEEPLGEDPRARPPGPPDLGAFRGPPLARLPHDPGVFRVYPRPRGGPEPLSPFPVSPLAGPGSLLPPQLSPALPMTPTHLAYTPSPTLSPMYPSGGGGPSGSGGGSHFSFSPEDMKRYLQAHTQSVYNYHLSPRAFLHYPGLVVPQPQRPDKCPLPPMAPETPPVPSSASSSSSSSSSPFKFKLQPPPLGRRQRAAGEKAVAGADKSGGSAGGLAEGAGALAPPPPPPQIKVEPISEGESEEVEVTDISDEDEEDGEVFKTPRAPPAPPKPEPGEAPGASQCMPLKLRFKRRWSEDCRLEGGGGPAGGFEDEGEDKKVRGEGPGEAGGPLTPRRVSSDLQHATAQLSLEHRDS
# Procedure, shortened: as §1
# [16] = molecular target: T10, ETV3L (Homo sapiens, UniProt Q6ZN32 1-361)
# T10 sequence: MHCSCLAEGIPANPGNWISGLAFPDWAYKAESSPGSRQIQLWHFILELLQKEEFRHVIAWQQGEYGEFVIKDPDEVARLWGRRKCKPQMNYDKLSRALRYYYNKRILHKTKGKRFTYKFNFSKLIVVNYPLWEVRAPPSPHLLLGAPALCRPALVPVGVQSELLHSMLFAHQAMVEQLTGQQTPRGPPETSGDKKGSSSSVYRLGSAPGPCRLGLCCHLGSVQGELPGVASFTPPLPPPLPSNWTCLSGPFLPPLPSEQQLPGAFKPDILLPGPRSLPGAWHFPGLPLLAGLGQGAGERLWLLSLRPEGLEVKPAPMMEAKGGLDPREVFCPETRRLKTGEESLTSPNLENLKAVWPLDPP
# Procedure, shortened: as §1
# [17] = molecular target: T11, ETS2 (Homo sapiens, UniProt P15036 1-469)
# T11 sequence: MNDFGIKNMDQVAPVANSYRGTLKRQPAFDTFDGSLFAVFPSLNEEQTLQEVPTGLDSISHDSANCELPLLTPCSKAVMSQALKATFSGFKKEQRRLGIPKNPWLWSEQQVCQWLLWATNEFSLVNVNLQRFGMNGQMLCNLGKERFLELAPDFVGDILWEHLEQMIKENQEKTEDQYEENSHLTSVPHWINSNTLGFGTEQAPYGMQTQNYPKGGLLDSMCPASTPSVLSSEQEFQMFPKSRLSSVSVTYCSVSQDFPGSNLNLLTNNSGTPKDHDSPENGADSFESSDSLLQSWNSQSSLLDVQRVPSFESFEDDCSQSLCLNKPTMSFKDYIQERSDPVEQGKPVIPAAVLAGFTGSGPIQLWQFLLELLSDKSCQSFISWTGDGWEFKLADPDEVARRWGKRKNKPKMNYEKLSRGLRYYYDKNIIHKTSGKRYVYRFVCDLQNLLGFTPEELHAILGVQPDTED
# Procedure, shortened: as §1
# [18] = molecular target: T12, ELF5 (Homo sapiens, UniProt Q9UKW6-2 1-255)
# T12 sequence: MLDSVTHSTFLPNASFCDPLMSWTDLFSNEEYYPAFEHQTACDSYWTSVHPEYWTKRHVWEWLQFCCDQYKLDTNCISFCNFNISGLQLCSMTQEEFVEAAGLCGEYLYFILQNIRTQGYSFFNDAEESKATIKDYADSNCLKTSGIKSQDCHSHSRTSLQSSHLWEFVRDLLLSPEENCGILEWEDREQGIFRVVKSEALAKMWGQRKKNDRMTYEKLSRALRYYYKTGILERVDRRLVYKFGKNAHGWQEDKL
# Procedure, shortened: as §1
# [19] = molecular target: T13, ETV3 (Homo sapiens, UniProt P41162-2 1-143)
# T13 sequence: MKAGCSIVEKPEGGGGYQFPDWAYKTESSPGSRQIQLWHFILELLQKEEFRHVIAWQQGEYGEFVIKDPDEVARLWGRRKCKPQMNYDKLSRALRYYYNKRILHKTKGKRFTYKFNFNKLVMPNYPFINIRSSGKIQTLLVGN
# Procedure, shortened: as §1
# [20] = molecular target: ETV6 (Homo sapiens, UniProt P41212 1-452)
# Procedure, shortened: as §1
# ETV1, sequence (P50549 whole entry): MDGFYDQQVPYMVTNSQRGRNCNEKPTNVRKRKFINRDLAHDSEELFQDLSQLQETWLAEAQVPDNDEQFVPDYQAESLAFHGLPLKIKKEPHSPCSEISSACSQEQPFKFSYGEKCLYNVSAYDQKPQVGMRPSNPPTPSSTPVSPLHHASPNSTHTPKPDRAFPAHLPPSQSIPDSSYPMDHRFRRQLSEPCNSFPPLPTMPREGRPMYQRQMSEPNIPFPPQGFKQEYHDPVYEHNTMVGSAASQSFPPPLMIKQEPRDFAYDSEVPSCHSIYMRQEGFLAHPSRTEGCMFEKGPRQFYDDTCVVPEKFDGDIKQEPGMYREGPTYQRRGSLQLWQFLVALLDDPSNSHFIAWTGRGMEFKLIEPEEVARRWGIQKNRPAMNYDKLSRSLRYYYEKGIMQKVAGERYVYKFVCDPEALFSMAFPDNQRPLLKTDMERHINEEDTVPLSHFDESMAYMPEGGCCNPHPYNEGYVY
# ELF1, sequence (P32519 whole entry): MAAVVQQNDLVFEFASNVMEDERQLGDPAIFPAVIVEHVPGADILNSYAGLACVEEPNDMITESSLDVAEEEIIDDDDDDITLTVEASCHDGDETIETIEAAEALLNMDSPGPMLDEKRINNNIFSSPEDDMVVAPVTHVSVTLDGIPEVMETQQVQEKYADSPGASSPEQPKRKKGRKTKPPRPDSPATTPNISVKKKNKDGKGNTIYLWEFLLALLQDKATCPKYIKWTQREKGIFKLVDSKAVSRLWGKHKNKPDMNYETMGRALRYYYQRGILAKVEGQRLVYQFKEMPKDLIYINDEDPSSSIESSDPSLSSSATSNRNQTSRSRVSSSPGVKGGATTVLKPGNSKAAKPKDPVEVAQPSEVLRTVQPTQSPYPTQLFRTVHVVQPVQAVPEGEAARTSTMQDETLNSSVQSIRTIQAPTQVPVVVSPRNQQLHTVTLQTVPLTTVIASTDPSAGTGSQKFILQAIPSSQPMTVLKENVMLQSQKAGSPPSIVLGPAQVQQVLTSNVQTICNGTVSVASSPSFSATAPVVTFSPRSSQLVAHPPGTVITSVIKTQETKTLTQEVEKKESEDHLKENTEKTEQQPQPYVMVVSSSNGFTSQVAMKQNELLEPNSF
# SPIB, sequence (Q01892 whole entry): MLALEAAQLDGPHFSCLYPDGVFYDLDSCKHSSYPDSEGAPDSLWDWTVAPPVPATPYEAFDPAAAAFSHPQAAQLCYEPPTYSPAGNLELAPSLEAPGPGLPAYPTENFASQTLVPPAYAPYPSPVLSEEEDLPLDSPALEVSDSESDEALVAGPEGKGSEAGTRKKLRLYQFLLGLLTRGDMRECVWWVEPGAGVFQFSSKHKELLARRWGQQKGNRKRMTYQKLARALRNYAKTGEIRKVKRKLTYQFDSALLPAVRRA
# ETV6, sequence (P41212 whole entry): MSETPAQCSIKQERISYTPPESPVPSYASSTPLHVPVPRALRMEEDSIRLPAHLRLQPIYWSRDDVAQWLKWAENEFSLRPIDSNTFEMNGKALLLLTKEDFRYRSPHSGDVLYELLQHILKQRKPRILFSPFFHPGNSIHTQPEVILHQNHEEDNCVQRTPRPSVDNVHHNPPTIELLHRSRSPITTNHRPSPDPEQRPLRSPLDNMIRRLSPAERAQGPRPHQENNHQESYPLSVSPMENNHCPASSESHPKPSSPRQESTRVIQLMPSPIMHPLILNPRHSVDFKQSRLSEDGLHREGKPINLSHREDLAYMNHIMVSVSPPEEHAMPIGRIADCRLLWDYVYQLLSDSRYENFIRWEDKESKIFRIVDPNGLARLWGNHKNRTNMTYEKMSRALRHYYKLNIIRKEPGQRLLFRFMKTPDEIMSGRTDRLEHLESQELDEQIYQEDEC
# ELF4, sequence (Q99607 whole entry): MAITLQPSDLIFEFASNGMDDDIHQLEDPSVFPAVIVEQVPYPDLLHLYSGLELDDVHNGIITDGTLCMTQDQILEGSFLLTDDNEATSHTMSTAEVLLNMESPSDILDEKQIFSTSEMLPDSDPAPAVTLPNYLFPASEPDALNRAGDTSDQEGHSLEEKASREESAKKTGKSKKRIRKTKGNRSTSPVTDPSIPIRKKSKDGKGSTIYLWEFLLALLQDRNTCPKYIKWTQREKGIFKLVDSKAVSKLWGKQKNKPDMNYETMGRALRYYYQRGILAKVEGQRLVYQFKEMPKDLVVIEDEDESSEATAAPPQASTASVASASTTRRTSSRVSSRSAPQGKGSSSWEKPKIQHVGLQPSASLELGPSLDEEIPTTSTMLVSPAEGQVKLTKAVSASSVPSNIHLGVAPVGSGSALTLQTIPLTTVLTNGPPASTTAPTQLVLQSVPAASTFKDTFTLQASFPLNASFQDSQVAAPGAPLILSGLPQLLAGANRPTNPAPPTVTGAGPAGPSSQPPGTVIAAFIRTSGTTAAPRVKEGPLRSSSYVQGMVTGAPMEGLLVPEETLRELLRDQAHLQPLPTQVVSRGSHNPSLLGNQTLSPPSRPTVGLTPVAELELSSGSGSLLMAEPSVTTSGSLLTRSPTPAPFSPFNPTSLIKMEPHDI
# ETV5, sequence (P41161 whole entry): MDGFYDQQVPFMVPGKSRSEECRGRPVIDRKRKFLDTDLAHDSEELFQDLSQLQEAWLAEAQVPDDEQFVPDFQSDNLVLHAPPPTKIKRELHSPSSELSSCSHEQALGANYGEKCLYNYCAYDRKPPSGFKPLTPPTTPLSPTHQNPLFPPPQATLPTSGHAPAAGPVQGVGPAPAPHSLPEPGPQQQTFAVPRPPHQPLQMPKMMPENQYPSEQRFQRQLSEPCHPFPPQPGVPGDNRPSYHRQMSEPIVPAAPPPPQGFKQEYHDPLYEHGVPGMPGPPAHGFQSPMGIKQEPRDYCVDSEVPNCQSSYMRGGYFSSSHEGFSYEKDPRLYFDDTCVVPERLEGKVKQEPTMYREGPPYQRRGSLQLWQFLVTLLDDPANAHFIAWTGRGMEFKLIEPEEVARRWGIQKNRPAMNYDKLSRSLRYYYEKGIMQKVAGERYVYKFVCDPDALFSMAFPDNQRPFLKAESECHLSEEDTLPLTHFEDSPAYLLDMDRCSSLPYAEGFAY
sequence,measurement,setting,value
ACATGG,binding signal,[1],"1.17 fold enrichment (6-mer frequency, TF over GST control)"
same,binding signal,[2],"1.13 fold enrichment (6-mer frequency, TF over GST control)"
same,binding signal,[3],"1.15 fold enrichment (6-mer frequency, TF over GST control)"
same,binding signal,[4],"1.16 fold enrichment (6-mer frequency, TF over GST control)"
same,binding signal,[5],"1.15 fold enrichment (6-mer frequency, TF over GST control)"
same,binding signal,[6],"1.1 fold enrichment (6-mer frequency, TF over GST control)"
same,binding signal,[7],"1.14 fold enrichment (6-mer frequency, TF over GST control)"
same,binding signal,[8],"1.04 fold enrichment (6-mer frequency, TF over GST control)"
same,binding signal,[9],"1.09 fold enrichment (6-mer frequency, TF over GST control)"
same,binding signal,[10],"1.04 fold enrichment (6-mer frequency, TF over GST control)"
same,binding signal,[11],"1.1 fold enrichment (6-mer frequency, TF over GST control)"
same,binding signal,[12],"1.18 fold enrichment (6-mer frequency, TF over GST control)"
same,binding signal,[13],"1.21 fold enrichment (6-mer frequency, TF over GST control)"
same,binding signal,[14],"1.14 fold enrichment (6-mer frequency, TF over GST control)"
same,binding signal,[15],"1.14 fold enrichment (6-mer frequency, TF over GST control)"
same,binding signal,[16],"1.19 fold enrichment (6-mer frequency, TF over GST control)"
same,binding signal,[17],"1.14 fold enrichment (6-mer frequency, TF over GST control)"
same,binding signal,[18],"1.1 fold enrichment (6-mer frequency, TF over GST control)"
same,binding signal,[19],"1.13 fold enrichment (6-mer frequency, TF over GST control)"
same,binding signal,[20],"1.14 fold enrichment (6-mer frequency, TF over GST control)"
